Screens (PubChem BioAssay)
JMJD2A Tudor inh – blocks the human JMJD2A Tudor domain | AlphaScreen JMJD2A-Tudor / H3K4me3 peptide binding | actives 4.4% (n = 390,000) | AID 504339 | Potency, µM (doses to about 114 µM), for inactives: at the highest dose activity change, negative = inhibition, hits mostly inhibitors; further: on the % scale 0 is the no-effect control and ±100 the full control effect; nearly all actives have a fitted effect of over 50% in size
HP1b chromo inh – inhibitors of HP1-beta chromodomain binding to methylated histone tails | AlphaScreen HP1-beta / biotin-H3K9me3 peptide binding | Potency, µM (top dose mostly 114 µM), inactives show at the top dose activity change, negative = inhibition, hits mostly inhibitors | actives 0.56% (n = 390,000) | AID 540317 | P83916; further: nearly all actives have a fitted effect of over 70% in size
Target sequence (P83916 whole entry, looked up): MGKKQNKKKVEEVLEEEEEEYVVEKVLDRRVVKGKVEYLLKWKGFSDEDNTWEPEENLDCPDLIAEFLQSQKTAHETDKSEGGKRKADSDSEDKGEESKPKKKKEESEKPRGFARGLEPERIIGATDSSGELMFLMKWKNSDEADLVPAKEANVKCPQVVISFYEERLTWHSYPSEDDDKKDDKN
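AlphaScreen: HP1-beta (50 nM) preformed 30 min with biotin-H3(1-18)K9me3 peptide (50 nM) in PBS pH 7.4, 0.01% Tween-20. Compound added for 30 min at RT, then streptavidin donor/nickel chelate acceptor beads (10 ug/mL) for 30 min.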
BAZ2B inh – inhibitors of human BAZ2B bromodomain; Q9UIF8; AlphaScreen BAZ2B-H3K14Ac peptide displacement; Potency, µM (top dose mostly 114 µM), inactives show at the top dose activity change, negative = inhibition, actives largely listed as inhibitors; actives 4.4% (n = 360,000); further: on the % scale 0 is the no-effect control and ±100 the full control effect; nearly all actives have a fitted effect of over 60% in size
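Multi-concentration screen (max 110 uM) measuring displacement of acetylated histone H3 peptide from BAZ2B by AlphaScreen, using 50 nM protein, 50 nM peptide and 10 ug/mL streptavidin donor plus Ni-chelate acceptor beads.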
L3MBTL1 inh – L3MBTL1 (human) inhibition. Q9Y468. AlphaScreen L3MBTL1–H3K9me1 peptide binding. Potency, µM (highest dose often 57.1 µM), inactives show at the top dose activity, negative = inhibition, hits mostly inhibitors. actives 0.66% (n = 230,000). AID 485360; further: on the % scale 0 is the no-effect control and ±100 the full control effect; nearly all actives have a fitted effect of over 60% in size
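AlphaScreen assay: L3MBTL1 (50 nM final) was preincubated 30 min at room temperature with biotinylated H3(1-15)K9me1 peptide (75 nM final), then 30 min with library compounds; streptavidin donor and nickel chelate acceptor beads (10 ug/mL final) added, 30 min dark.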
PLK1 PBD inh – inhibitors of human PLK1 polo-box domain binding. P53350. Plk1 PBD binding of FITC phosphopeptide, fluorescence polarization. Potency, µM, for the others: max response, negative = inhibition, most hits filed as inhibitors. actives 2.8% (n = 360,000). AID 720504; further: series mostly up to about 57 µM; on the % scale 0 is the no-effect control and ±100 the full control effect; nearly all actives have a fitted effect of over 65% in size
VDR inh – blocks the human vitamin D receptor | VDR-SRC2-3 peptide fluorescence polarization, 2 h | Potency, µM, for inactives: max response, negative = inhibition, usual class: inhibitors | actives 0.93% (n = 400,000); further: on the % scale 0 is the no-effect control and ±100 the full control effect
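Compounds are added to VDR with labelled SRC2-3 coactivator peptide and held 2 h at room temperature. Inhibition of the VDR–peptide interaction is then read as a change in fluorescence polarization.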
Starred values were filed as active, the others as inactive; ? = inconclusive; . = no result given; [ ] = another dose, or the depositor's remark. Shown are actives, neighbours in structure and some others; about 6.9% of the full set was active somewhere. The call rests on the fitted dose curve; in most records, active means well fitted curve in the direction sought with a large enough effect; inconclusive means small, poorly fitted or top-dose-only effect, or another doubt; inactive means no such curve, though single readings can be large; an effect the other way counts as inactive or inconclusive. Potency means the concentration at half of the fitted maximal effect.

SMILES	JMJD2A Tudor inh	HP1b chromo inh	BAZ2B inh	L3MBTL1 inh	PLK1 PBD inh	VDR inh
N#Cc1c2c(c(=S)n(-c3ccccc3)c1N)CCCC2	-21%	1%	?	-10%	2.7µM*	-17%
CC(=O)c1ccc(N2CCN(C(=O)Nc3ccc(Cl)cc3)CC2)cc1	-18%	4%	.	.	-3%	3%
O=C(Nc1ccc(S(=O)(=O)Nc2cnc3ccccc3n2)cc1)c1ccc(Cl)c([N+](=O)[O-])c1	-26%	-16%	-36%	3%	42µM*	?
O=S1(=O)N=C(Oc2cccc3ccccc23)c2ccccc21	?	-6%	7%	35%	-17%	-3%
CCC(C(=O)OCC(=O)NC(=O)c1ccccc1)c1ccccc1 (stereo not drawn)	-8%	23%	-20%	7%	-1%	-13%
CCOC(=O)c1c(/N=C/c2cccc([N+](=O)[O-])c2O)sc(C)c1C	50µM*	45µM*	45µM*	-17%	?	?
N#CC1=C(SCc2ccccc2)NC2=C(C(=O)CCC2)C1c1ccc2c(c1)OCO2 (stereo not drawn)	45µM*	-2%	-38%	-17%	?	?
Cc1c(N=C(N)/N=C(\N)Nc2ccccc2)c(=O)n(-c2ccccc2)n1C	-13%	7%	9%	3%	0%	9%
CCc1ccc(-c2nc(CS(=O)CC(=O)NCCCN3CCC(C)CC3)c(C)o2)cc1 (stereo not drawn)	?	23%	-8%	.	27µM*	-9%
CCc1ccc(NC(=O)CCCn2nc(C)c3c(C)n(-c4ccccc4)nc3c2=O)cc1	-9%	37%	-16%	.	.	2%
Cc1cc2c(c(SCC(N)=O)n1)C(=O)OC2	-33%	-10%	-9%	4%	30µM*	-22%
Clc1ccc(C(c2ccccc2)c2c[nH]c3ccccc23)s1 (stereo not drawn)	3%	28%	-1%	.	.	-1%
COc1cccc(CN2CCN(Cc3cc(OC)c(OC)cc3OC)CC2)c1	1.6µM*	18µM*	20µM*	.	4%	2%
COc1cc(C(=O)N2CCCC(c3cc(C(=O)NCc4ccc(F)cc4)no3)C2)cc(OC)c1C (stereo not drawn)	.	.	.	.	-4%	.
CC(C)N1CCc2c(sc(NC(=O)c3ccc4ccccc4c3)c2C(N)=O)C1	22%	47%	-13%	.	6%	11%
CN(C)C(=O)CSc1nnc(-c2cccnc2)n1-c1ccccc1	-7%	37%	-2%	1%	-11%	-11%
CC(C)(C)c1ccc(OCCNC(=S)Nc2ccccc2)cc1	-16%	27%	-11%	-14%	-6%	2%
Cc1ccc(Cl)c(OCCCN(C)Cc2ccccc2)c1	1.1µM*	45µM*	32µM*	.	-12%	3%
S=c1[nH]nc(-c2cc(-c3ccccc3)n[nH]2)n1/N=C/C(Br)=C/c1ccccc1	56µM*	18%	10µM*	?	?	-21%
Cc1cccc(Nc2nc(-c3ccccn3)cs2)n1	?	43%	20µM*	4%[11.4 µM]	-2%	-10%
Cc1ccc(NC2=C(c3ccc(C(F)(F)F)cc3)C(=O)c3ccccc32)cc1C	56µM*	0%	56µM*	.	.	-8%
O=C(NC(=S)Nc1ccccc1)c1cccs1	-20%	-6%	-35%	.	-4%	11%
C[C@@](Cc1ccc(O)c(O)c1)(NN)C(=O)O	79µM*	?	5%	4%	-21%	?
